From PubChem BioAssay (NCATS)
Inconclusive results are not listed. A call without a number means that no potency is given here. Unmarked numbers belong to inactive results. Active and inactive are the calls of the source. Calls follow the shape of the dose curve; as a rule, active = well fitted cell-killing curve with a large enough effect; inconclusive = small, poorly fitted or top-dose-only effect, or effect the other way; inactive = no such curve, though single readings can be large or run the other way.

Experiment: Viability qHTS for spleen associated tyrosine kinase inhibitor (SYKi) naive MV4-11 cells (AID 1963823); also: nearly all actives have a fitted effect of over 40% in size
Conditions: MV4-11 AML viability, CellTiter-Glo luminescence, 72 h; series mostly up to 45 µM
Summary of the method: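 qHTS, SYK inhibitor-naive MV4-11; 500 cells/well; 72 hr compound exposure, 37 C; CellTiter-Glo added, 10 min RT; luminescence read.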
Potency is read from the fitted curve at half-maximal effect.

Structure (SMILES) | Potency | viability (% of control)
CC1(C)C2CC[C@]3(C)C(C(=O)C=C4[C@H]5C[C@@](C)(C(=O)O)CC[C@]5(C)CC[C@]43C)[C@@]2(C)CC[C@@H]1O (some centres not stated) | inactive | –
O=C(CCc1ccccc1)c1c(O)c([C@@H]2O[C@H](CO)[C@@H](O)[C@H](O)[C@H]2O)c(O)c([C@@H]2O[C@H](CO)[C@@H](O)[C@H](O)[C@H]2O)c1O | inactive | –
COc1ccc(CN2C(=O)C(=O)c3cc(S(=O)(=O)N4CCC[C@H]4COc4cccnc4)ccc32)cc1 | inactive | –
COc1cc(C(=O)OC[C@@]2(O)CO[C@@H](O[C@H]3[C@H](Oc4ccc(C(=O)O)cc4OC)O[C@H](CO)[C@@H](O)[C@@H]3O)[C@@H]2O)ccc1O | inactive | –
CC1CCC2(C(=O)OC3OC(CO)C(O)C(O)C3O)CCC3(C(=O)O)C(=CCC4C5(C)CCC(OC6OC(C)C(O)C(O)C6O)C(C)(C)C5CCC43C)C2C1C (configuration not stated) | inactive | –
O=S(=O)(NCc1cccc2ccccc12)c1cc(Cl)c(Oc2cccc(N3CCNCC3)c2)s1 | 2.59 µM (active) | –
COc1cc(C(=O)OC[C@@]2(O)CO[C@@H](O[C@H]3[C@H](Oc4ccc(O)cc4)O[C@H](CO)[C@@H](O)[C@@H]3O)[C@@H]2O)cc(OC)c1O | inactive | –
CCCC(=O)C1CCN(c2ncnc3c2CN(C(=O)c2ccc(-c4ccccc4)cc2)CC3)CC1 | 16.4 µM (active) | –
CC(O)CO[C@@H]1O[C@H](CO)[C@@H](O)[C@H](O)[C@H]1O (some centres not stated) | inactive | –
CC/C(=C(\c1ccc(O)cc1)c1ccc(OCCNC)cc1)c1ccccc1 | inactive | –
COC(=O)C1(O)C(OC(C)=O)CCC2C3(CC(c4ccoc4)OC3=O)C(C)=CCC21C(=O)OC (configuration not stated) | inactive | –
C=C1C(=O)O[C@@H]2/C=C(\C)CC/C=C(/C=O)[C@H](OC)[C@@H](OC(=O)C(C)C)[C@@H]12 | 4.04 µM (active) | –
CC(C)c1ccc(CO)cc1O[C@@H]1O[C@H](CO)[C@@H](O)[C@H](O)[C@H]1O | inactive | –
CC1(C)CC[C@]23CO[C@@]4(CCC5[C@@]6(C)CC[C@H](O[C@@H]7OC[C@H](O[C@@H]8O[C@H](CO)[C@@H](O)[C@H](O)[C@H]8O[C@@H]8OC[C@@H](O)[C@H](O)[C@H]8O)[C@H](O)[C@H]7O[C@@H]7O[C@H](CO)[C@@H](O)[C@H](O)[C@H]7O)[C@@](C)(CO)C6CC[C@@]5(C)[C@]4(C)C[C@H]2O)[C@@H]3C1 (some centres not stated) | 2.19 µM (active) | –
CCC(C)CNCC(=O)N1CCC2SC=CC2C1COc1cccc(C)c1 (configuration not stated) | 11.6 µM (active) | –
Cc1cc(-c2cnc(N)c3c(-c4ccc5scnc5c4)csc23)n(C)n1 | 1.3 µM (active) | –
Cc1ccc(C2(COC(=O)C(C)C)CO2)c(OC(=O)C(C)C)c1 (configuration not stated) | 1.8 µM (active) | –
C=C[C@H]1[C@H](O[C@@H]2O[C@H](CO[C@@H]3OC[C@](O)(CO)[C@H]3O)[C@@H](O)[C@H](O)[C@H]2O)OC=C2C(=O)OCC[C@H]21 | inactive | –
O=C(C[C@@H]1C(C(=O)O)=CO[C@@H](O[C@@H]2O[C@H](CO)[C@@H](O)[C@H](O)[C@H]2O)/C1=C\CO)OCCc1ccc(O)c(O)c1 | inactive | –
O=C(/C=C/c1ccc(O)cc1)OCC1=C[C@@H](O)[C@@H]2C=CO[C@@H](O[C@@H]3O[C@H](CO)[C@@H](O)[C@H](O)[C@H]3O)[C@H]12 | inactive | –
CC1(C)CC[C@]2(C(=O)O[C@@H]3O[C@H](CO)[C@@H](O)[C@H](O)[C@H]3O)CC[C@]3(C)C(=CCC4[C@@]5(C)CC[C@H](O[C@@H]6O[C@H](C(=O)O)[C@@H](O[C@@H]7O[C@H](CO)[C@@H](O)[C@H](O)[C@H]7O)[C@H](O)[C@H]6O)C(C)(C)C5CC[C@]43C)C2C1 (some centres not stated) | – | 78.7% [at 9.25 µM]
CC1(C)CCC2(CC1)N[C@@H](C(=O)N[C@@H]1CC[C@@H](C(N)=O)OC1)[C@H](c1ccnc(Cl)c1F)[C@]21C(=O)Nc2cc(Cl)ccc21 | 16 µM (active) | –
Oc1ccc2c(c1)OCC1(O)Cc3cc(O)c(O)cc3C21 (configuration not stated) | 3.66 µM (active) | –
O=C(Nc1cccc(C(F)(F)F)c1)c1ccccc1NCc1ccncc1 | 8.2 µM (active) | –
COc1ccc(/C=C\C(=O)O)c(O[C@@H]2O[C@H](CO)[C@@H](O)[C@H](O)[C@H]2O)c1 | inactive | –
COc1cc2occc2c(O[C@@H]2O[C@H](CO)[C@@H](O)[C@H](O)[C@H]2O)c1CCC(=O)O | inactive | –
CC1(CO)CCCC2(C)C1C(OC(=O)c1ccccc1)C=C1C(=O)OCC12O (configuration not stated) | 1.8 µM (active) | –
